# Assay results: ChEMBL document CHEMBL3988442, “University of Dundee, Small-Polar-MMV Screening Library” (2021)
# Out of some 48,000 compounds screened, about 13,000 (27%) showed an effect of 50% or more. Some of the results follow.
# Tested on: Wolbachia pipientis
# Experiment: Anti-Wolbachia Cell-Based Screen
# Format: functional
# Parameters: scale not given: in the data most compounds retested in dose-response had high values
# Details: 5 µM
row,SMILES,Percent Effect [%]
1,Cc1nn(C)c(C)c1CC(=O)N1CCCC(n2cccn2)C1 (stereo not given),-0.59
2,O=C(NCc1ccccc1CO)C1COc2ccccc21 (stereo not given),-7.77
3,Cn1nnc2c1CCN(C(=O)C1CCC1)C2COCCN1CCCC1.O=C(O)C(F)(F)F (stereo not given),-13.51
4,COCCO[C@@H]1CCN(C(=O)c2ccc[nH]2)[C@H]1Cc1cnn(C)c1,-18.74
5,CCn1nc(C)c(NC(=O)C(C)C)c1C,-2.093
6,O=S(=O)(NCC1CCN(c2cnccn2)CC1)c1cccs1,107.7
7,CCOc1ccc(C(C)Nc2ncnc3c2CCNC3)cc1OCC (stereo not given),-5.441
8,CCc1nc2n(n1)CCCC2NC(=O)Nc1ccc(F)cc1C#N (stereo not given),-29.22
9,COc1ccc(CNc2c(C)nn(C(C)C)c2C)cc1OC.Cl,8.952
10,CC(C)(C)n1c(NC(=O)CNC(=O)NC2CC2)nc2ccccc21,-6.693
11,Cc1nc(C)n(CC2CCCN(CCc3ccncc3)C2)n1 (stereo not given),-0.4528
12,Cc1ccccc1[C@@H]1CN(CCCS(=O)(=O)N(C)C)C[C@H]1C(=O)O,-19.2
13,O=C(CSCc1ccncc1)NCc1csc(Br)c1,146.4
14,Cc1cc(C)c(CNC(=O)N(C)CC2CCCCO2)c(=O)[nH]1 (stereo not given),-5.607
15,O=C(CCc1nnc2ccccn2c1=O)NCc1cccnc1,121.1
16,Cc1cc(-c2nccs2)nc(C2CCN(Cc3ccccn3)CC2)n1,103.9
17,CCC(=O)N1CCC(c2nc(O)c3c(n2)CN(C2CCCCC2)CC3)C1 (stereo not given),94.52
18,O=C(c1ccccn1)N1C[C@@H]2CC[C@H](C1)N(C(=O)CCc1ccsc1)C2,-35.6
19,Cn1c(C(=O)N2CCC(C3OCCO3)CC2)c(Cl)c2ccccc21,4.597
20,CC(=O)N1[C@H](Cn2cncn2)C[C@@H]2CN(Cc3ccncc3)CC[C@@H]21.O=C(O)C(F)(F)F.O=C(O)C(F)(F)F,-2.106
21,Cc1c(Cl)cccc1NC(=O)N1CCC2(CC1)NC(=O)CC2C(=O)O (stereo not given),-2.177
22,Cc1ccc(CN2CC[C@H]3O[C@@H](C(=O)N4CCCO4)CC[C@H]32)s1.O=C(O)C(F)(F)F,-7.276
23,CCSCc1ccnc(NC(=O)C2CCCO2)c1 (stereo not given),2.987
24,O=C(c1ccc[nH]1)N1C[C@H](OCc2ccccn2)[C@H]2COC[C@H]21,111.2
25,O=S(=O)(Cc1cc(-c2ccccc2)no1)CC1CCCO1 (stereo not given),117.5

row,SMILES,Percent Effect [%]
1,CN(C)Cc1cc(-c2nccn2CCn2cccn2)ccc1O,-0.09991
2,CC(=O)N1CCC(NC(=O)c2cc(Cl)ccc2O)CC1,5.076
3,CN(C)c1ncccc1CNC(=O)NCc1ccco1,-3.644
4,O=C(C1SCCc2ccccc21)N1CCC(O)CC1 (stereo not given),-12.36
5,CCOCc1ccccc1NC(=O)NCC(C)(O)c1cccs1 (stereo not given),-8.36
6,CC(C)c1nc(C2CCCN(C(=O)CCCn3ccnc3)C2)no1 (stereo not given),94.72
7,CN(CCc1ccccn1)C(=O)c1cccs1.Cl,100.7
8,O=C(NCCCO)C1(CC2CC(c3ccc(F)cc3)=NO2)CCOCC1 (stereo not given),116.1
9,CCC(Sc1ncc(CO)n1C)c1ccccc1 (stereo not given),5.427
10,COC(=O)CNC(=O)CSCc1nc(O)c2cc(C(C)C)sc2n1,2.369
11,O=C1CCN(Cc2cnc3c(-c4ccccc4)cnn3c2)CCN1,2.207
12,Cc1nn(C)c(C)c1NC(=O)CN1CCc2c(nc(C3CC3)n2C)C1,-19.95
13,CCCc1c(C(=O)NC2CCCC2)nnn1-c1ccc(OC)cc1,0.3347
14,Cc1cc(N(C)CCN(C)C)n2nc(C)cc2n1,-8.762
15,CNC(=O)C1CCN(C(=O)CCn2cccn2)CC1,-8.925
16,Cc1nc(C(=O)N(Cc2c(C)nn(C)c2C)C(C)C)cs1,0.2586
17,Cc1nnn2c1COCC(CNC(=O)c1cnoc1C)C2 (stereo not given),-0.1551
18,CC(C)(C)c1ccc(S(=O)(=O)CCNC(=O)c2cnccn2)cc1,-1.994
19,COc1coc(C(=O)Nc2nc(-c3ccncc3)cs2)cc1=O,126.8
20,O=C(NCc1ccncc1)C1CN(c2nc3ccccc3s2)CCN1 (stereo not given),6.015
21,O=C(NCC1(O)CCOC1)NCC1(c2ccccc2Cl)CCC1 (stereo not given),17.28
22,CCCc1n[nH]c(C2CN(C(=O)c3cccc4cn[nH]c34)CCO2)n1 (stereo not given),108.2
23,CCCS(=O)(=O)N1CCN(c2cc(-n3nc(C)cc3C)nc(C)n2)CC1,56.72
24,CCS(=O)(=O)N1CCc2ccc(NC(=O)NCCc3ccccc3)cc21,122.4
25,Cc1cccc(CN2CCC3(CC2)CC(Oc2cccnc2)C3)n1.O=C(O)C(F)(F)F.O=C(O)C(F)(F)F,-6.69
